Tests used:
Test in all cases: PBM binding z-score (relative to random genomic background probes); higher = stronger binding; sequences stand for … in GC…GCGATTGACAGCGTAGAATGAAGG
[1] = system: PPARg:RXRa DBDmut IVT, anti-RXR (DBD mutation: RXRa K156A/R161A, NR concentration 270 nM, RXRa partner concentration 90 nM)
In short: (§1)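 On custom Agilent 4×180K arrays, double-stranded probes with 34-nt variable regions carried direct-repeat seeds, single-nucleotide variants, half-site ablations or random human genomic background. Ligand-free nuclear receptor dimers were applied for 1 h, and binding was read with antibodies against each partner (one per run). Binding z-scores come from regression-normalized fluorescence, with the random background probes as reference.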

[2] = system: PPARg:RXRa IVT, anti-PPARg (NR concentration 270 nM, RXRa partner concentration 90 nM)
In short: as §1

[3] = system: PPARg DBDmut:RXRa IVT, anti-PPARg (DBD mutation: PPARg1 K132A/R137A, NR concentration 270 nM, RXRa partner concentration 90 nM)
In short: as §1

[4] = system: PPARg DBDmut IVT, anti-PPARg (DBD mutation: PPARg1 K132A/R137A, NR concentration 270 nM)
In short: as §1

[5] = system: PPARg homodimer (NR concentration 180 nM)
In short: as §1

[6] = system: PXR:RXRa (NR concentration 270 nM, RXRa partner concentration 90 nM)
In short: as §1

[7] = system: PXR homodimer (NR concentration 270 nM)
In short: as §1

[8] = system: RARa:RXR (NR concentration 270 nM, RXRa partner concentration 90 nM)
In short: as §1

[9] = system: RARa homodimer (NR concentration 270 nM)
In short: as §1

[10] = system: RARb:RXRa (NR concentration 270 nM, RXRa partner concentration 90 nM)
In short: as §1

Sequence | PBM binding z-score [1] | PBM binding z-score [2] | PBM binding z-score [3] | PBM binding z-score [4] | PBM binding z-score [5] | PBM binding z-score [6] | PBM binding z-score [7] | PBM binding z-score [8] | PBM binding z-score [9] | PBM binding z-score [10]
CCTACTGGGCCAAGGACATTGATCAGTCAAAGCA | 3.42 | 3.05 | -0.364 | -0.839 | -0.294 | -0.555 | -0.0775 | -0.237 | -0.533 | 0.145
GCGACTGGGGCATCAGGAGGTTACCATAACTTAA | 3.82 | 3.59 | -0.435 | -0.747 | 0.816 | 0.63 | -0.0464 | 1.16 | -0.466 | 1.21
CCTAGTTAGTCAGGAGGTCACACACCGGATATGA | 1.08 | 2.35 | 1.22 | 0.693 | 3.69 | 4.33 | 1.96 | 4.59 | 2.45 | 3.69
ATCTCTAGGTACAGATAGTTCAGTGAATGCAAAT | -0.154 | 0.347 | 1.38 | 1.2 | 0.865 | 0.698 | 1.5 | 0.218 | 0.726 | 0.832
CCTACTGGGCCATCATGTCATTGATATCAACGTT | 4.06 | 4.28 | 0.246 | 0.754 | 0.785 | -0.129 | 0.119 | 0.097 | -0.0554 | 0.332
TCGAATAGGTTACCAATGGGGCATTCAGCTTTCT | 2.41 | 1.12 | 0.24 | -0.411 | 0.402 | 0.725 | 0.0437 | 0.908 | 0.281 | 1.57
CCAGAGAGGTGAGAAGGTAACTCAGCCTCGATTA | 2.21 | 1.69 | -0.147 | -0.518 | 0.918 | 0.339 | 0.0728 | 1.04 | -0.0942 | 1.57
CTCGAACGGTCGGTTGAGGTGAGTATACGGATAA | -0.509 | -0.343 | -0.772 | -0.429 | -1.41 | -0.224 | -0.776 | 0.779 | -1.48 | 0.604
AGTCAAAGTTCATGTAGGTAACGTAAGATATGCT | 0.795 | 4 | 1.62 | 2.1 | 3.26 | 5.3 | 5.21 | 3.76 | 0.859 | 4.81
CAAACTAGGTCAAGAGCTCAAAGTCCGCTTCCCG | 8.17 | 8.44 | 4.03 | 2.91 | 2.57 | 1.06 | -0.169 | 2.14 | 0.0982 | 3.99
GCGACTGGGGCATCAGCAGGTGACCATAACTTAA | 4.17 | 3.33 | -0.697 | -0.862 | 0.0227 | -0.51 | -0.76 | -0.136 | -0.252 | 0.702
CTGACTGGGGCAGAAAGGTTACCATACCATCCGG | 2.87 | 3.6 | 0.376 | 0.141 | 1.76 | 1.12 | 0.49 | 1.75 | 0.326 | 2.13
ATATGTCGGTTAGCTGGGGTCATTCAGACTAGGC | 1.3 | 2.25 | 0.889 | 0.777 | 1.85 | 5.49 | 3.48 | 5.05 | 0.853 | 2.62
GGAACGAGTGCATTCGAGTTGATAGCATGGCGAT | -0.308 | -0.6 | -1.05 | -0.767 | -1.32 | 2.91 | 3.49 | -0.0398 | -1.2 | -0.311
TGGATGAGGTTATAAGATCAGGGAACGTTGCAAA | -0.0803 | 0.649 | 0.558 | 0.341 | 0.81 | 0.986 | 0.518 | 1.34 | 0.465 | 1.25
CCTACTGGGCCAAAGGTCATTGAATCCAATGCTC | 5.12 | 6.72 | -0.082 | 0.0276 | 3.57 | 5.26 | 1.68 | 5.79 | 0.758 | 4.52
AGTCAAAGTTCAGAACGAGGTAACGTAAAGCACG | 0.0651 | 2.1 | 0.709 | 0.236 | 1.58 | 3.14 | 1.5 | 2.94 | 0.271 | 4.01
TGTTGTAGATCAACAGGAGGTTAAGAAAGATCGA | -0.279 | 0.51 | 0.32 | 0.601 | 0.107 | 0.714 | -0.0905 | 0.912 | -0.122 | 0.386
GCTGCTAGGTCAGGTTGGTCAGCTATCGGGTACG | 2.93 | 2.58 | -0.776 | -0.675 | 1.22 | 0.328 | -0.458 | 0.73 | -0.348 | 3.46
TAGCCTAGGTAATTGGGCCAGTATAGTACGCATC | 1.83 | 2.8 | 0.0704 | -0.276 | -0.531 | -0.502 | -0.469 | -0.743 | -0.501 | -0.455
TCTCGGCGGACACGAAGGTCAGAGCTTTCCAGAG | 0.413 | 0.291 | -0.613 | -1.55 | 0.53 | 1.09 | -0.42 | 1.09 | -0.212 | 2.45
ATATGTAGGTTAAGGGTCATTAAGGTTGGTTCGC | 7.35 | 7.81 | 2.09 | 1.17 | 3.24 | 4.92 | 3.59 | 5.16 | 2.38 | 3.74
CAAACTAGGTAACCGGAAGGTCAAAGTCCGCATG | 6.68 | 6.36 | 1.05 | 1.34 | 3.53 | 3.95 | 1.57 | 4.88 | 1.78 | 3.35
ATCGAAAGGTCGAAGGTGAATATACCCACCCGAA | 0.205 | 2.75 | 0.488 | 1.25 | 2.07 | 3.5 | 0.328 | 5.15 | 0.699 | 4.04

Sequence | PBM binding z-score [1] | PBM binding z-score [2] | PBM binding z-score [3] | PBM binding z-score [4] | PBM binding z-score [5] | PBM binding z-score [6] | PBM binding z-score [7] | PBM binding z-score [8] | PBM binding z-score [9] | PBM binding z-score [10]
TCTAGCAAGCCAGAGGGTCACTCAAGAGGTACGG | 0.615 | -0.0358 | -1.2 | -1.18 | 0.24 | 0.871 | -0.204 | 1.96 | -0.908 | 1.62
CCTTACGGGTCAAGGTTATAGCTCGGGTGGTACG | 2.32 | 3.66 | 0.883 | -0.415 | 1.91 | 3.16 | 0.16 | 3.72 | 0.652 | 4.12
CAGCCTACGTCAGGGCCAGTATAGGAGGAACGTT | -0.745 | -0.587 | -0.356 | -0.405 | -0.116 | -0.512 | -0.548 | 0.00174 | -0.296 | -0.405
TAGGCTAGGTCATTCAGGGGCCAGTATAGAAAGC | 2.09 | 3.13 | 1.07 | 0.104 | 3.69 | 2.64 | 0.0687 | 3.93 | 0.404 | 4.12
CCTCGGAGGCCAACAGGAGGTCAGAGCTGCCAGA | -0.0138 | 0.518 | -0.818 | -1.87 | 1.58 | 2.35 | 0.122 | 2.83 | 0.23 | 2.98
CCTTACGGGTCACTGACAGGTTATCGCATTTGGA | 3.47 | 3.69 | 0.381 | 0.623 | 2.57 | 3.78 | -0.364 | 4.93 | 0.262 | 4.06
CAGCCTAGGTCAGGGCCAGTAAAGGAGGAACGTT | 1.26 | 1.51 | -1.63 | -1.14 | 0.652 | 0.328 | -0.795 | 1.08 | 0.335 | 3.49
TCTCGGAGGACACGAAAGATCAGAGCTCGACATC | 1.5 | 0.155 | -0.549 | -1.75 | -1.47 | -0.243 | -0.552 | -0.0104 | -0.742 | 1.17
CCTACTGGGCCACGAAAGGTCATCGATTCAGTGA | 5.98 | 5.97 | -0.47 | 0.605 | 4.31 | 5.62 | 0.616 | 6.08 | 0.927 | 4.17
AGAACGAGGGCACGCTGAGTTGAAAGCAGAGTAG | 3.49 | 3.67 | 0.808 | 0.246 | 0.111 | 1.36 | -0.00968 | 1.1 | -0.124 | 2.51
GGAACGAGGGCATGCGAGTTGATAGCATGGCGAT | 2.78 | 1.98 | -0.352 | -0.663 | -0.621 | 3.59 | 0.407 | 0.73 | -0.824 | 1.91
GGAACGAGGGCAACGTTGATAGCATCTGTCGACG | 4.02 | 3.49 | 0.439 | 0.351 | -0.132 | 0.282 | -0.723 | 0.65 | -0.381 | 2.32
AGAATGAGGTTATACCTAGATCAGGGAAGAAAGT | 2.11 | 2.02 | 1.05 | 0.686 | 0.0294 | 0.87 | 0.227 | 1.44 | -0.0854 | 1.19
TCTTGTAGATCAATAGAGGTTAAGAATGTGCGCT | 2 | 1.37 | 0.489 | 0.485 | 0.502 | 1.65 | 0.282 | 1.86 | 0.562 | 0.764
CATACATGGTCAGCTAGGCCAGAGTAGGGACGGC | -0.304 | 0.125 | 0.136 | -0.418 | -0.795 | -0.724 | -0.583 | -0.808 | 0.055 | 0.8
TATACAGGGTCAAAGGCCAGAGGACGAATGTCGA | 1.96 | 4.98 | 2.24 | 2.72 | 3.14 | 4.5 | 0.565 | 5.97 | 0.998 | 4.43
CGAACTAGGGCAAGGACAGTGAATCTCCGCACGC | 7 | 6.14 | 0.631 | -0.116 | -0.153 | -0.332 | -0.43 | -0.371 | -0.534 | 1.59
TTACCAAGGTGAAATGTCGTTGATGCACGCCTTG | 2.04 | 2.84 | 0.312 | 0.465 | 0.892 | 0.271 | -0.455 | 0.706 | -0.394 | 1.44
TCTAGTTTGTCACGGAGGTCACACACGACGGGTA | 1.88 | 3.07 | 0.895 | 1.64 | 2.96 | 4.44 | 1.91 | 4.55 | 1.86 | 3.54
CCGACTGTGGCAAAGGTTACCATACTCAGTACGA | 2.07 | 3.83 | 0.000701 | -0.266 | 1.71 | 1.84 | 0.27 | 2.56 | 0.0109 | 1.9
TCATATTGGTAAATGCTAGGTGAAAGTCCGATCT | 2.35 | 0.751 | 1.11 | 1.6 | 1.32 | 0.588 | 0.616 | 0.882 | 1.3 | 0.404
ACTATTAGTAGACTTAGGGCAACCGATACGACGC | 0.187 | 0.601 | 0.838 | 1.02 | 0.603 | 0.0648 | 0.218 | 0.0539 | 0.917 | 0.609
AGAATGAGGTTATACGTAGATCGGGGAAGAAAGT | 4.33 | 2.22 | 0.772 | -0.0447 | 1 | 1.43 | 0.718 | 1.92 | 0.264 | 1.58
ACTTACGGGTCAACGAGGTTAGAGCACGCGTATA | 3.74 | 4.28 | 0.679 | 0.825 | 2.64 | 4.7 | 1.33 | 4.99 | 0.957 | 4.2
